Where a name gives a salt, the structure may show the parent alone.
What was measured:
HCC1937 = experiment: relative cell viability, compound alone, vs DMSO (fraction of DMSO control); higher = less growth inhibition; details: 72 h
MDA-MB-231 = experiment: as above; details: 72 h
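Note: viability read out with the CCK-8 kit in 96-well plates, screening a set of 303 compounds acting on lipid metabolism targets.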

Row | Compound | relative cell viability (HCC1937) | relative cell viability (MDA-MB-231)
1 | CCCCCCCCCCC#CC#CCCCCCCCCC(=O)O [10,12-Tricosadiynoic acid] | 0.712 | 0.911
2 | O=C(c1c2ccccc2cc2ccccc12)N1CCC(N2CCC[C@@H](C(=O)N3CCOCC3)C2)CC1 | 0.763 | 0.836
3 | CC(C)Cc1ccc([C@H](C)C(=O)O)cc1 [Dexibuprofen] | 1.36 | 0.905
4 | COc1ccc([C@@H]2OC[C@H]3[C@@H]2CO[C@@H]3c2ccc(O[C@@H]3O[C@H](CO)[C@@H](O)[C@H](O)[C@H]3O)c(OC)c2)cc1OC [Forsythin] | 1.22 | 1.06
5 | CC(C)n1c(/C=C/C(O)CC(O)CC(=O)O)c(-c2ccc(F)cc2)c2ccccc21 (stereo unspecified) [Fluvastatin sodium salt] | 0.924 | 0.863
6 | CC(C)(O)[C@@H]1Cc2cc3ccc(=O)oc3cc2O1 [marmesin] | 0.74 | 0.866
7 | CN1CC(O)C2=C/C(=N/NC(N)=O)C(=O)C=C21 (stereo unspecified) [Carbazochrome] | 0.793 | 0.871
8 | COC(=O)N(CC(=O)O)Cc1cccc(OCc2nc(-c3ccc(Cl)cc3)oc2C)c1 | 1.08 | 0.834
9 | CCCc1cc(-c2nc(-c3ccc(C)cc3)cs2)ccn1 [Fatostatin] | 0.733 | 0.745
10 | O=C(CCCCc1ccc2c(c1)OCO2)N1CCCCC1 | 0.608 | 0.838
11 | O=C(Nc1ccncc1)c1cc([N+](=O)[O-])ccc1Cl | 0.81 | 0.831
12 | CCC1C(O)C2C3CCC(C(C)CCO)C3(C)CCC2C2(C)CCC(O)CC12 (stereo unspecified) | 0.848 | 0.916
13 | Cc1coc2c1C(=O)C(=O)c1c-2ccc2c(C)cccc12 [Tanshinone I] | 0.287 | 0.51
14 | NC(=O)c1cccc(-c2cccc(OC(=O)NC3CCCCC3)c2)c1 | 0.822 | 1.02
15 | O=C(ON1C(=O)CCC1=O)N1CCN(C(c2ccc(Cl)cc2)c2ccc(Cl)cc2)CC1 [Cravatt Reagent] | 1.26 | 0.975
16 | N=C(N)NC(=N)NCCc1ccccc1 [Phenformin hydrochloride] | 0.76 | 0.868
17 | CCCCCCCCCCCCCCOc1ccc(C(=O)OCC(=O)N(C)CC(=O)OCC)o1 [Olumacostat Glasaretil] | 0.812 | 0.863

Row | Compound | relative cell viability (HCC1937) | relative cell viability (MDA-MB-231)
18 | Nc1cccc(S(=O)(=O)N2CCCN(S(=O)(=O)c3ccc4c(c3)OCCO4)CC2)c1 | 0.881 | 1.01
19 | COc1ccc(N(C(=O)Nc2c(C)cccc2C)c2cc(Nc3ccc(N4CCN(C)CC4)cc3)ncn2)c(OC)c1 | 0.915 | 1.11
20 | CCc1ccc(CCOc2ccc(CC3SC(=O)NC3=O)cc2)nc1 (stereo unspecified) [Pioglitazone] | 1.17 | 0.843
21 | CC[C@H](C)C(=O)O[C@H]1C[C@H](O)C=C2C=C[C@H](C)[C@H](CC[C@@H](O)C[C@@H](O)CC(=O)O)[C@H]21 [Pravastatin sodium] | 0.918 | 0.964
22 | Cc1c(C)c2c(c(C)c1O)CCC(C)(COc1ccc(CC3SC(=O)NC3=O)cc1)O2 (stereo unspecified) [Troglitazone] | 0.718 | 0.984
23 | CC(C)CCC[C@@H](C)[C@H]1CC[C@H]2[C@@H]3CC=C4C[C@@H](O)CC[C@]4(C)[C@H]3CC[C@]12C [Cholesterol] | 0.91 | 1.01
24 | CNC(=O)c1cccc(NC(=O)N2CCC(Oc3ccccc3Cl)CC2)c1 | 0.991 | 0.974
25 | CC[C@H](C)C(=O)O[C@H]1C[C@@H](C)C=C2C=C[C@H](C)[C@H](CC[C@@H]3C[C@@H](O)CC(=O)O3)[C@H]21 [Lovastatin] | 1.13 | 0.657
26 | CCCCCC=CC(=O)CCc1ccc(O)c(OC)c1 [6-Shogaol] | 0.937 | 0.978
27 | C[C@@H]1OCC2(CCN(c3cnc(Sc4ccnc(N)c4Cl)c(N)n3)CC2)[C@@H]1N | 0.896 | 0.996
28 | O=C(CC(C(=O)O)c1c[nH]c2ccccc12)c1ccc(F)cc1F (stereo unspecified) [Mitochonic acid 5] | 1.26 | 1.19
29 | C/C=C(\CC[C@@H](C)[C@H]1CC[C@H]2[C@@H]3CC=C4C[C@@H](O)CC[C@]4(C)[C@H]3CC[C@]12C)C(C)C [Fucosterol] | 1 | 0.968
30 | O=C1c2cccc(O)c2C(=O)c2c(O)cccc21 [Antrapurol] | 0.699 | 0.808
31 | C[C@H]1N=C(N(C)C)N=C(N)N1 [Imeglimin hydrochloride] | 0.912 | 0.838
32 | Cc1cc([N+](=O)[O-])ccc1NS(=O)(=O)c1cc(Cl)ccc1Cl | 0.579 | 0.795
33 | COc1cc(F)c(C(C)C)cc1-c1ccc(C(F)(F)F)cc1CN1C(=O)O[C@H](c2cc(C(F)(F)F)cc(C(F)(F)F)c2)[C@@H]1C [Anacetrapib] | 0.72 | 0.877

Reference: the supplement of paper PMC9492666
